Records with an inconclusive call do not appear. Activity calls are given as the source filed them. Calls come from the whole dose curve; as a rule, active = well fitted inhibition curve with a large enough effect; inconclusive = small, poorly fitted or top-dose-only effect; inactive = flat fitted curve, though single readings scatter.
Columns and labels:
CRL-7250 [1] = assay: Cytotoxic Profiling of Annotated Libraries Using Quantitative High-Throughput Screening (AID 1296008); conditions: Five cell lines viability, CellTiter-Glo ATP luminescence, 48-72 h; max response: hits give low values; for max response: % is set by controls: 0 for no effect and ±100 for the full control effect
Outline: (§1)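 Cytotoxicity was measured as CellTiter-Glo ATP luminescence, read after 10 min at room temperature. Compound treatment of the cells lasted 48 or 72 hr at 37 degrees Celsius in a qHTS format.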

HaCat [2] = assay: as above; conditions: Five cell lines viability, CellTiter-Glo ATP luminescence, 48-72 h; max response: hits give low values
Outline: as §1

NIH3T3 = assay: as above; conditions: Five cell lines viability, CellTiter-Glo ATP luminescence, 48-72 h; max response: hits give low values
Outline: as §1

CRL-7250 [3] = assay: qHTS assay to identify novel small-molecules to repurpose for Merkel cell carcinoma treatment (AID 1296009); conditions: MCC and control cell lines, CellTiter-Glo viability, 72 h; at 44.8 µM (top of the series) unless noted
Outline: (§2)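 72 hr, 37 degree celsius; NPC 8-pt / MIPE 11-pt dose response; compound pinned in DMSO; CellTiter-Glo, 10 min RT, luminescence; normalized to no-cell and DMSO controls.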

HACAT [4] = assay: as above; conditions: MCC and control cell lines, CellTiter-Glo viability, 72 h; at 44.8 µM (top of the series) unless noted
Outline: as §2

PAD = assay: qHTS profiling for inhibitors of Plasmodium falciparum proliferation (AID 504749); note: potency is the fitted concentration of half-maximal effect; conditions: P. falciparum in erythrocytes, SYBR Green DNA, 72 h; series mostly up to 28.7 µM
Outline: (§3)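 Infected RBCs, 0.3% parasitemia/2.5% Hct final; cpd 72 h, 37 C, 5% CO2; lysis buffer with saponin/triton/SYBR Green I, o/n RT dark; FI 485/535; norm. to artemisinin (0.29 uM) and DMSO.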

TAB165 = assay: as above; conditions: P. falciparum in erythrocytes, SYBR Green DNA, 72 h; series mostly up to 28.7 µM
Outline: as §3

HEK293T = assay: qHTS assay to identify novel small-molecules to repurpose for Merkel cell carcinoma treatment (AID 1296009); conditions: MCC and control cell lines, CellTiter-Glo viability, 72 h; at 44.8 µM (top of the series)
Outline: as §2

N140 = assay: qHTS profiling for inhibitors of Plasmodium falciparum proliferation (AID 504749); note: potency is the fitted concentration of half-maximal effect; conditions: P. falciparum in erythrocytes, SYBR Green DNA, 72 h; series mostly up to 28.7 µM
Outline: as §3

P94_40 = assay: as above; conditions: P. falciparum in erythrocytes, SYBR Green DNA, 72 h; series mostly up to 28.7 µM
Outline: as §3

PC49 = assay: as above; conditions: P. falciparum in erythrocytes, SYBR Green DNA, 72 h; series mostly up to 28.7 µM
Outline: as §3

SC27B = assay: as above; conditions: P. falciparum in erythrocytes, SYBR Green DNA, 72 h; series mostly up to 28.7 µM
Outline: as §3

TAB109 = assay: as above; conditions: P. falciparum in erythrocytes, SYBR Green DNA, 72 h; series mostly up to 28.7 µM
Outline: as §3

TAB113 = assay: as above; conditions: P. falciparum in erythrocytes, SYBR Green DNA, 72 h; series mostly up to 28.7 µM
Outline: as §3

P93_24 = assay: as above; conditions: P. falciparum in erythrocytes, SYBR Green DNA, 72 h; series mostly up to 28.7 µM
Outline: as §3

PC15 = assay: as above; conditions: P. falciparum in erythrocytes, SYBR Green DNA, 72 h; series mostly up to 28.7 µM
Outline: as §3

PC26 = assay: as above; conditions: P. falciparum in erythrocytes, SYBR Green DNA, 72 h; series mostly up to 28.7 µM
Outline: as §3

W2 = assay: as above; conditions: P. falciparum in erythrocytes, SYBR Green DNA, 72 h; series mostly up to 28.7 µM
Outline: as §3
Note: nearly all actives have a fitted effect of over 60% in size.

CC1Sc2c(C(=O)O)c(=O)c3cc(F)c(N4CCNCC4)cc3n21 (stereo unspecified)
inactive: max response (CRL-7250 [1]) -1.22% | max response (HaCat [2]) 0.258% | outcome (NIH3T3)

O=c1[nH]c2cc(Cl)ccc2n1C1CCNCC1
inactive: outcome (CRL-7250 [1]) | outcome (HaCat [2]) | outcome (NIH3T3) | outcome (CRL-7250 [3]) | outcome (HACAT [4])

CN1C2CCC(C)(C)C1CC(OC(=O)C(O)(c1cccs1)c1cccs1)C2 (stereo unspecified)
inactive: max response (CRL-7250 [1]) -6.95% | outcome (HaCat [2]) | max response (NIH3T3) -4.3% | outcome (HACAT [4])

C[N+]1(CCC(C(N)=O)(c2ccccc2)c2ccccc2)CCCCC1
inactive: Potency (PAD) | Potency (TAB165) | outcome (HEK293T)

C[C@]12Cc3nonc3C[C@@H]1CC[C@@H]1[C@@H]2CC[C@@]2(C)[C@H]1CC[C@]2(C)O
inactive: Potency (PAD)

Cc1c(Cl)c(=O)oc2cc(OP(=O)(OCCCl)OCCCl)ccc12
active: Potency (TAB165) 7.08 µM

CNC(=O)Oc1cccc2ccccc12
inactive: Potency (N140) | Potency (PC49) | Potency (SC27B) | Potency (TAB109) | Potency (TAB113)
active: Potency (P94_40) 12.6 µM

CC(C)(O)C(Cl)(Cl)Cl
active: Potency (N140) 2.51 µM | Potency (P93_24) 2.24 µM | Potency (P94_40) 2.51 µM | Potency (PAD) 3.55 µM | Potency (PC15) 2.24 µM | Potency (PC26) 8.49 µM | Potency (PC49) 7.08 µM | Potency (SC27B) 4.47 µM | Potency (TAB109) 3.16 µM | Potency (TAB113) 4.47 µM | Potency (TAB165) 1.78 µM | Potency (W2) 1.51 µM
inactive: outcome (HACAT [4])
